IDH1 R132H inh – qHTS for Inhibitors of mutant isocitrate dehydrogenase 1 (IDH1): qHTS; Isocitrate dehydrogenase [NADP] cytoplasmic (Homo sapiens), O75874; AID 602179, 2012; Potency, µM (series often up to 76.6 µM), actives largely listed as inhibitors; 390,000 compounds, 0.093% hits; IDH1-R132H enzyme, NADPH consumption, diaphorase/resazurin fluorescence; note: nearly all actives have a fitted effect of over 65% in size
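IDH1-R132H (0.5 ug/mL dispensed) in pH 7.5 Tris buffer was preincubated 30 min with compound, then given a substrate mix of 0.016 mM NADPH and 2 mM alpha-KG for 80 min at room temperature; remaining NADPH was read by diaphorase/resazurin fluorescence.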
TrxR1 substrate – qHTS Assay for Substrates of Mammalian Selenoprotein Thioredoxin Reductase 1 (TrxR1): qHTS; purified TrxR1 substrate turnover, NADPH consumption readout; AID 588456, 2011; Potency, µM (doses to about 114 µM); Thioredoxin reductase 1, cytoplasmic (Rattus norvegicus), O89049; 390,000 compounds, 0.01% hits; note: nearly all actives have a fitted effect of over 50% in size
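Rat TrxR1, dispensed at 90 nM, was prereduced with 400 uM NADPH (final) for 5 min at ~22 deg C, then incubated with compound 15 min before 400 uM selenite. A first-read NADPH fluorescence drop versus no-compound background flagged substrates.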
VDR inh – Inhibitors of the vitamin D receptor (VDR): qHTS; 400,000 compounds, 0.93% hits; Vitamin D3 receptor (Homo sapiens), P11473; VDR-SRC2-3 peptide fluorescence polarization, 2 h; Potency, µM, actives largely listed as inhibitors
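Fluorescence polarization assay of small-molecule disruption of VDR binding to coregulator peptide SRC2-3. Compounds and controls pin-transferred, then read after 2 h incubation at ambient room temperature.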
TrxR1 inh – qHTS Assay for Inhibitors of Mammalian Selenoprotein Thioredoxin Reductase 1 (TrxR1): qHTS | Thioredoxin reductase 1, cytoplasmic (Rattus norvegicus), O89049 | recombinant rTrxR1, NADPH fluorescence consumption, selenite substrate | Potency, µM (highest dose often 114 µM), usual class: inhibitors | 390,000 compounds, 1% hits; note: nearly all actives have a fitted effect of over 65% in size
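Rat TrxR1 (90 nM in the dispensed reagent) was pre-reduced with 400 uM NADPH for 5 min at room temperature, then incubated with compound for 15 min. After 400 uM selenite was added, NADPH fluorescence (Ex 340/Em 450 nm) was followed for 8 min.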
PLK1 PBD inh – qHTS for Inhibitors of PLK1-PDB (polo-like kinase 1 - polo-box domain): Primary Screen. Serine/threonine-protein kinase PLK1 (Homo sapiens), P53350. Plk1 PBD binding of FITC phosphopeptide, fluorescence polarization. Potency, µM, hits mostly inhibitors. 360,000 compounds, 2.8% hits; note: series mostly up to about 57 µM; nearly all actives have a fitted effect of over 65% in size
Target sequence (P53350 whole entry, looked up, the tested form may be a part): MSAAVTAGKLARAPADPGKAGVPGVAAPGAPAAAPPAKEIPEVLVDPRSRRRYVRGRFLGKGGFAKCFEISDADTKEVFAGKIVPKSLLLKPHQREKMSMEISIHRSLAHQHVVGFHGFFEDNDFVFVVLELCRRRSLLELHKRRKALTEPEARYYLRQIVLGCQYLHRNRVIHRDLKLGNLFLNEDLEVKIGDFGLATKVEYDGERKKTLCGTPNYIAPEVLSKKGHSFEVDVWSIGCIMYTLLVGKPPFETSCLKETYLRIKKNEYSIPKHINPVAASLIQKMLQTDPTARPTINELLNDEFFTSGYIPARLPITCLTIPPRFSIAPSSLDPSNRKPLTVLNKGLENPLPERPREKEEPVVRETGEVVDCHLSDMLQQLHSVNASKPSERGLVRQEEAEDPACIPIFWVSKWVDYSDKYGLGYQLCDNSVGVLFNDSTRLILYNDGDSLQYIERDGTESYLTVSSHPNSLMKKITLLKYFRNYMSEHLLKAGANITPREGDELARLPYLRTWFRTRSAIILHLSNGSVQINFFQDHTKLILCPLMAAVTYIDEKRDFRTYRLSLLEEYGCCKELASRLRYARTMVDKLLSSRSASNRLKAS
Sfp inh – qHTS Assay for Inhibitors of Bacillus subtilis Sfp phosphopantetheinyl transferase (PPTase); 4'-phosphopantetheinyl transferase ffp (Bacillus subtilis), Q9F4F7; Biochemical Sfp PPTase activity, qHTS; Potency, µM, actives largely listed as inhibitors; 310,000 compounds, 3.5% hits; AID 1490, 2009;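 note: the enzyme is Sfp with the accession as filed and its product quenches rhodamine fluorescence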
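With Hepes-Na pH 7.6 buffer containing 10 mM MgCl2, Sfp (15 nM) modified BHQ-2-YbbR (12.5 uM) using rhodamine-CoA (5 uM). Two reads 30 minutes apart at 525/598 nm yielded each well's rate.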
Large screens that a line does not name were inactive. This is a sample that favours compounds with a hit; in the whole collection about 5.2% have one here. Calls come from the whole dose curve; as a rule, active = well fitted curve in the direction sought with a large enough effect; inconclusive = small, poorly fitted or top-dose-only effect, or another doubt; inactive = no such curve, though single readings can be large; an effect the other way counts as inactive or inconclusive.

CC(C)C1=Nc2cccc3cccc(c23)N1	PLK1 PBD inh 9.5µM, Sfp inh 35µM
CCOc1ncccc1C(=O)Nc1cc(C(F)(F)F)ccc1N1CCOCC1	none (no result: Sfp inh)
COc1ccc(OC)c(-n2c(=S)[nH]c3c(sc(=S)n3-c3ccccc3C)c2=O)c1	VDR inh inconclusive, PLK1 PBD inh inconclusive
Cc1c(Cl)cccc1NC(=O)CSc1sc2c(O)cc(=O)[nH]c2c1C#N	Sfp inh inconclusive
O=C(CCc1ccc(O)c(O)c1)N/N=C/c1cc2c(cc1[N+](=O)[O-])OCO2	TrxR1 inh inconclusive, PLK1 PBD inh inconclusive, Sfp inh 40µM
Cc1cc(N2C(=O)C(O)=C(C(=O)c3cc4ccccc4o3)C2c2cccs2)no1 (configuration not stated)	TrxR1 inh inconclusive, PLK1 PBD inh inconclusive
CCn1c(-c2ccc(C)cc2)n[nH]c1=S	Sfp inh inconclusive
COc1cccc(-n2c(=S)sc3c(=O)n(-c4ccccc4OC)c(=S)[nH]c32)c1	PLK1 PBD inh inconclusive
Cc1ccc(NC(=O)c2sc3ncn(CC(=O)N4CCN(c5ccccn5)CC4)c(=O)c3c2C)cc1Cl	none
CCCOc1ccc(Cl)cc1CNc1ccccc1	PLK1 PBD inh 17µM
CC(OCCN1CCCC1)(c1ccc(F)cc1)c1ccc(F)cc1	VDR inh inconclusive, PLK1 PBD inh 30µM
O=C(COc1ccccc1)N(Cc1cccc(F)c1)C1CCS(=O)(=O)C1 (configuration not stated)	none
CC1=C(C(=O)N(C)C)CC(CC(=O)NCCN2CCOCC2)C(=O)N1Cc1ccc(F)cc1 (configuration not stated)	none (no result: TrxR1 substrate, VDR inh, TrxR1 inh, Sfp inh)
O=C1CSC(=S)N1N=Cc1cccc2ccccc12	none (no result: Sfp inh)
CC(C)(C)c1ccc(NC(=O)Nc2ccc(F)cc2)cc1	PLK1 PBD inh 27µM
CNc1oc(Cc2ccccc2)nc1S(=O)(=O)c1ccc(Cl)cc1	TrxR1 inh 11.2µM
CCCC(=O)Nc1c(-c2ccccc2Cl)c(=O)c2ccccc2n1C	none
Cc1oc(-c2ccccc2)cc1C(=O)Nc1cccc(/C=C/C(=O)O)c1	PLK1 PBD inh 21µM
Cc1sc2nc(-c3cccs3)nc(N3CCCN(C)CC3)c2c1C	Sfp inh 56.2µM (no result: IDH1 R132H inh, TrxR1 substrate, VDR inh, TrxR1 inh, PLK1 PBD inh)
CCCS(=O)(=O)NC(=O)C1(C)CCN(C(=O)c2ccc(OC)cc2)C1 (configuration not stated)	none (no result: IDH1 R132H inh, TrxR1 substrate, VDR inh, TrxR1 inh, Sfp inh)
CSc1ccc(CCNC(=O)c2cc3cc4cc(C)ccc4nc3s2)cc1	none (no result: PLK1 PBD inh, Sfp inh)
c1ccc(C2OCCN2c2ccccc2)cc1 (configuration not stated)	none (no result: Sfp inh)
CCCCCCCC1=Cc2ccccc2C(CC(=O)c2ccccc2)N1C(=O)OC (configuration not stated)	none (no result: IDH1 R132H inh, TrxR1 substrate, VDR inh, TrxR1 inh, PLK1 PBD inh)
Cc1cc(O)c(C=Nc2cccc(Cl)c2)c(=O)o1	TrxR1 inh inconclusive
COc1ccc(N/C(=C/[N+](=O)[O-])SC)cc1	TrxR1 inh 7.1µM
CCC[C@H](NC(=O)[C@H](Cc1ccc(O[S+](=O)([O-])O)cc1)NC(=O)OC(C)(C)C)C(=O)NCC(=O)N[C@@H](Cc1c[nH]c2ccccc12)C(=O)N[C@@H](CCC)C(=O)N[C@@H](CC(=O)OCCc1ccccc1)C(=O)O	none (no result: IDH1 R132H inh, TrxR1 substrate, TrxR1 inh, PLK1 PBD inh)
Cc1nn(C)c(C)c1NC(=O)c1ccc(Cl)cc1	PLK1 PBD inh 30µM
COc1ccc(CCC(=O)NC(C)C2CCCO2)cc1 (configuration not stated)	none
Cc1ccc(S(=O)c2snnc2C)cc1 (configuration not stated)	none
COc1ccccc1OCC(O)CN1C(=O)NC(C)(C)C1=O (configuration not stated)	TrxR1 inh inconclusive, PLK1 PBD inh 27µM
CCOC(=O)c1c(C)[nH]c(C2=NNC(=Nc3ccccc3)SC2)c1C	VDR inh inconclusive, PLK1 PBD inh inconclusive, Sfp inh 40µM
Cc1nn(-c2ccccc2)c2nc(-c3ccncc3)cc(C(=O)NCc3ccco3)c12	TrxR1 inh 50µM, PLK1 PBD inh 30µM
NC(=S)N=Nc1c(O)[nH]c2cc(F)c(F)cc12	TrxR1 inh inconclusive, Sfp inh 44.7µM
Cc1ccc(C(=O)Oc2cc(-c3ccc4c(c3)OCO4)cc(=O)c3c(C)oc(C)c23)cc1	none (no result: PLK1 PBD inh, Sfp inh)
COc1ccc2c(c1O)Cc1ccccc1C2=O	PLK1 PBD inh inconclusive, Sfp inh 45µM
Cc1ccc(NC(=O)C2CCN(c3nc(-c4ccc(C(C)C)cc4)no3)CC2)c(Cl)c1	none (no result: PLK1 PBD inh, Sfp inh)
CC(=O)c1cccc(-n2c(=O)c3c4c(sc3n(Cc3cccc(C)c3)c2=O)CN(C(C)=O)CC4)c1	IDH1 R132H inh inconclusive (no result: PLK1 PBD inh, Sfp inh)
COc1cc(C2NC(=O)NC3=C2C(=O)OC3)cc(OC)c1OC (configuration not stated)	PLK1 PBD inh 30µM
CCc1nc2sc3c(N4CCC(C)CC4)ncnc3c2c2c1CCCC2	none (no result: PLK1 PBD inh, Sfp inh)
Cc1cc(C)nc(SCC(=O)NN=C2CCCC2)n1	VDR inh inconclusive, PLK1 PBD inh 6.7µM
CC(C)CNC(=O)C1Nc2ccc(C(F)(F)F)cc2C2C=CCC12 (configuration not stated)	none (no result: Sfp inh)
CCCCn1c(O)c(N=NC(=O)c2ccco2)c2ccccc21	VDR inh 50.1µM, PLK1 PBD inh 18.9µM
COC(=O)[C@@]1(Cc2ccc(F)cc2)[C@H]2c3cc(C(=O)N4CCCC4)n(CCc4ccccn4)c3C[C@H]2CN1C(=O)c1ccccc1	TrxR1 inh inconclusive, PLK1 PBD inh 21.2µM
CCCCCCNC(=O)N[C@H](C(=O)NCCC[C@H]1CN2C(=NC[C@H]2C)N1CCC(c1ccccc1)c1ccccc1)C(C)O (some centres not stated)	Sfp inh 2.2µM (no result: IDH1 R132H inh, TrxR1 substrate, VDR inh, TrxR1 inh, PLK1 PBD inh)
CCC(C)NC(=O)Cn1c(=O)n(-c2cc(OC)cc(OC)c2)c(=O)c2ccccc21 (configuration not stated)	none (no result: PLK1 PBD inh, Sfp inh)
COC(=O)c1cc2sc(C)cc2n1CC(=O)Nc1ccc(C)c(C)c1	none (no result: PLK1 PBD inh, Sfp inh)
